# Test results published in PubChem BioAssay AID1159580 (chemical genetic matrix, 2015).
# Hit rate of the full screen: of about 5,500 compounds, about 2,000 (36%) were called active. Inconclusive results (about 18%) are left out. The list shows a part of the results. Unmarked numbers belong to inactive results. No stated cut-off is given here; in the data, active means normalized growth mostly below about 0.91 (no sharp cut-off); inconclusive means no clear call, values can overlap the other calls; inactive means mostly above about 0.92.
# Assay: chemical genetic growth profiling, strain panel (AID 1159580);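 further: tested at 20 µM; growth read once vehicle control cultures reached saturation at 30 °C; 1 = growth at the plate median or of vehicle wells; lower values mean less growth of the strain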
# Conditions: growth OD
# [1] = S. cerevisiae deletion strains, locus YAL013W, strain DEP1, hits give low values
# [2] = S. cerevisiae deletion strains, locus YBR229C, strain ROT2, hits give low values
# [3] = S. cerevisiae deletion strains, locus YDL101C, strain DUN1, hits give low values
# [4] = S. cerevisiae deletion strains, locus YDR150W, strain NUM1, hits give low values
# [5] = S. cerevisiae deletion strains, locus YEL061C, strain CIN8, hits give low values
# [6] = S. cerevisiae deletion strains, locus YGR078C, strain PAC10, hits give low values
# [7] = S. cerevisiae deletion strains, locus YHR030C, strain SLT2, hits give low values
# [8] = S. cerevisiae deletion strains, locus YHR087W, strain rtc3, hits give low values
# [9] = S. cerevisiae deletion strains, locus YJL187C, strain SWE1, hits give low values
# [10] = S. cerevisiae deletion strains, locus YJR043C, strain POL32, hits give low values
# [11] = S. cerevisiae deletion strains, locus YJR075W, strain HOC1, hits give low values
# [12] = S. cerevisiae deletion strains, locus YLR039C, strain RIC1, hits give low values
# [13] = S. cerevisiae deletion strains, locus YLR058C, strain SHM2 (second series), hits give low values
# [14] = S. cerevisiae deletion strains, locus YLR085C, strain ARP6, hits give low values
# [15] = S. cerevisiae deletion strains, locus YLR262C, strain YPT6, hits give low values
# [16] = S. cerevisiae deletion strains, locus YML094W, strain GIM5, hits give low values
# [17] = S. cerevisiae deletion strains, locus YMR219W, strain ESC1, hits give low values
# [18] = S. cerevisiae deletion strains, locus YMR263W, strain SAP30, hits give low values
# [19] = S. cerevisiae deletion strains, locus YNL153C, strain GIM3, hits give low values
# [20] = S. cerevisiae deletion strains, locus YNL298W, strain CLA4 (second series), hits give low values
# [21] = S. cerevisiae deletion strains, locus YNL322C, strain KRE1, hits give low values
# [22] = S. cerevisiae deletion strains, locus YNR030W, strain Alg12, hits give low values
# [23] = S. cerevisiae deletion strains, locus YPL055C, strain LGE1, hits give low values
# [24] = S. cerevisiae deletion strains, locus YPL241C, strain CIN2, hits give low values
# [25] = S. cerevisiae deletion strains, locus YPR135W, strain CTF4, hits give low values
smiles,measurement,setting,value
NC(=S)N/N=C\c1ccc(F)c(Cl)c1,normalized growth,[1],0.921 (active)
same,normalized growth,[2],0.995
same,normalized growth,[3],0.972
same,normalized growth,"S. cerevisiae deletion strains, locus YDL134C, strain PPH21, hits give low values",0.992
same,normalized growth,[4],1
same,normalized growth,[5],0.804 (active)
same,normalized growth,[6],0.988
same,normalized growth,[7],0.605 (active)
same,normalized growth,[8],1.04
same,normalized growth,[9],0.981
same,normalized growth,[10],0.996
same,normalized growth,[11],1.04
same,normalized growth,[12],0.966
same,normalized growth,[13],0.996
same,normalized growth,[14],0.198 (active)
same,normalized growth,[15],1.06
same,normalized growth,[16],0.759 (active)
same,normalized growth,[17],0.999
same,normalized growth,[18],0.919
same,normalized growth,"S. cerevisiae deletion strains, locus YNL128W, strain TEP1, hits give low values",0.944
same,normalized growth,[19],0.961
same,normalized growth,[20],0.661 (active)
same,normalized growth,[21],1.04
same,normalized growth,[22],0.811 (active)
same,normalized growth,[23],0.849
same,normalized growth,[24],0.889
same,normalized growth,[25],0.655
NC(=S)N/N=C\c1cc(F)cc(F)c1,normalized growth,[1],0.97
same,normalized growth,[2],1.01
same,normalized growth,[3],1.04
same,normalized growth,[4],0.96
same,normalized growth,[5],0.94
same,normalized growth,[6],0.998
same,normalized growth,"S. cerevisiae deletion strains, locus YGR229C, strain SMI1, hits give low values",0.944
same,normalized growth,[7],0.778
same,normalized growth,[8],1.08
same,normalized growth,[9],0.971
same,normalized growth,[10],0.98
same,normalized growth,[11],1.02
same,normalized growth,[12],1.05
same,normalized growth,[13],0.994
same,normalized growth,[14],0.34 (active)
same,normalized growth,[15],1.04
same,normalized growth,[16],0.923
same,normalized growth,[17],0.999
same,normalized growth,[18],0.92
same,normalized growth,"S. cerevisiae deletion strains, locus YMR307W, strain GAS1, hits give low values",0.574 (active)
same,normalized growth,[19],0.976
same,normalized growth,[20],0.761 (active)
same,normalized growth,[21],1.05
same,normalized growth,[22],0.922
same,normalized growth,[23],0.963
same,normalized growth,[24],0.933
same,normalized growth,[25],0.78
same,normalized growth,"S. cerevisiae strains, strain wild type, hits give low values",0.923
Cc1cccc(Cl)c1/C=N\NC(N)=S,normalized growth,"S. cerevisiae deletion strains, locus YAR019C, strain CDC15, hits give low values",0.868 (active)
same,normalized growth,"S. cerevisiae deletion strains, locus YBL105C, strain PKC1, hits give low values",0.911
same,normalized growth,"S. cerevisiae deletion strains, locus YBR135W, strain CKS1, hits give low values",0.904
same,normalized growth,"S. cerevisiae deletion strains, locus YBR136W, strain MEC1, hits give low values",0.862 (active)
same,normalized growth,"S. cerevisiae deletion strains, locus YBR160W, strain CDC28, hits give low values",0.892 (active)
same,normalized growth,"S. cerevisiae deletion strains, locus YDL017W, strain CDC7, hits give low values",0.896 (active)
same,normalized growth,"S. cerevisiae deletion strains, locus YDL028C, strain MPS1, hits give low values",0.88 (active)
same,normalized growth,[3],0.89 (active)
same,normalized growth,"S. cerevisiae deletion strains, locus YDL108W, strain KIN28, hits give low values",0.869 (active)
same,normalized growth,"S. cerevisiae deletion strains, locus YDL132W, strain cdc53, hits give low values",0.877 (active)
same,normalized growth,"S. cerevisiae deletion strains, locus YDL214C, strain PRR2, hits give low values",0.867
same,normalized growth,"S. cerevisiae deletion strains, locus YDR052C, strain DBF4, hits give low values",0.858 (active)
same,normalized growth,"S. cerevisiae deletion strains, locus YDR054C, strain cdc34, hits give low values",0.865 (active)
same,normalized growth,"S. cerevisiae deletion strains, locus YDR226W, strain ADK1, hits give low values",0.826 (active)
same,normalized growth,"S. cerevisiae deletion strains, locus YDR477W, strain SNF1, hits give low values",0.765
same,normalized growth,"S. cerevisiae deletion strains, locus YER123W, strain YCK3, hits give low values",0.873
same,normalized growth,"S. cerevisiae deletion strains, locus YER133W, strain GLC7, hits give low values",0.805
same,normalized growth,"S. cerevisiae deletion strains, locus YFL009W, strain cdc4, hits give low values",0.881 (active)
same,normalized growth,"S. cerevisiae deletion strains, locus YFL029C, strain CAK1, hits give low values",0.865 (active)
same,normalized growth,"S. cerevisiae deletion strains, locus YFR003C, strain YPI1, hits give low values",0.899 (active)
same,normalized growth,"S. cerevisiae deletion strains, locus YFR019W, strain FAB1, hits give low values",0.957
same,normalized growth,"S. cerevisiae deletion strains, locus YFR028C, strain CDC14, hits give low values",0.828 (active)
same,normalized growth,"S. cerevisiae deletion strains, locus YGR040W, strain KSS1, hits give low values",0.8
same,normalized growth,"S. cerevisiae deletion strains, locus YGR052W, strain FMP48, hits give low values",0.818
same,normalized growth,"S. cerevisiae deletion strains, locus YGR092W, strain DBF2, hits give low values",0.79
same,normalized growth,[7],0.644 (active)
same,normalized growth,"S. cerevisiae deletion strains, locus YHR079C, strain IRE1, hits give low values",0.94
same,normalized growth,"S. cerevisiae deletion strains, locus YHR082C, strain KSP1, hits give low values",0.893
same,normalized growth,"S. cerevisiae deletion strains, locus YHR205W, strain SCH9, hits give low values",1.02
same,normalized growth,"S. cerevisiae deletion strains, locus YIL147C, strain SLN1, hits give low values",0.87 (active)
same,normalized growth,"S. cerevisiae deletion strains, locus YJL095W, strain BCK1, hits give low values",0.934
same,normalized growth,"S. cerevisiae deletion strains, locus YJL128C, strain PBS2, hits give low values",0.973
same,normalized growth,"S. cerevisiae deletion strains, locus YJL157C, strain FAR1, hits give low values",0.855
same,normalized growth,"S. cerevisiae deletion strains, locus YJR016C, strain ILV3, hits give low values",0.885 (active)
same,normalized growth,"S. cerevisiae deletion strains, locus YJR066W, strain TOR1 (second series), hits give low values",0.837
same,normalized growth,"S. cerevisiae deletion strains, locus YJR066W, strain TOR1, hits give low values",0.755
same,normalized growth,"S. cerevisiae deletion strains, locus YKL048C, strain ELM1, hits give low values",0.88
same,normalized growth,"S. cerevisiae deletion strains, locus YKL067W, strain YNK1, hits give low values",0.886
same,normalized growth,"S. cerevisiae deletion strains, locus YKL101W, strain HSL1, hits give low values",0.919
same,normalized growth,"S. cerevisiae deletion strains, locus YKL193C, strain SDS22, hits give low values",0.872 (active)
same,normalized growth,"S. cerevisiae deletion strains, locus YKL203C, strain TOR2, hits give low values",0.671 (active)
same,normalized growth,"S. cerevisiae deletion strains, locus YLR113W, strain HOG1, hits give low values",1.04
same,normalized growth,"S. cerevisiae deletion strains, locus YLR133W, strain CKI1, hits give low values",0.886
same,normalized growth,"S. cerevisiae deletion strains, locus YLR403W, strain SFP1, hits give low values",0.756
same,normalized growth,"S. cerevisiae deletion strains, locus YML070W, strain DAK1, hits give low values",0.932
same,normalized growth,"S. cerevisiae deletion strains, locus YMR205C, strain PFK2 (second series), hits give low values",0.886
same,normalized growth,"S. cerevisiae deletion strains, locus YMR277W, strain FCP1, hits give low values",0.87 (active)
same,normalized growth,"S. cerevisiae deletion strains, locus YNL006W, strain LST8, hits give low values",0.953
same,normalized growth,"S. cerevisiae deletion strains, locus YNL020C, strain ARK1, hits give low values",0.904
same,normalized growth,"S. cerevisiae deletion strains, locus YNL161W, strain CBK1, hits give low values",0.924
same,normalized growth,"S. cerevisiae deletion strains, locus YNL183C, strain NPR1, hits give low values",0.77
same,normalized growth,"S. cerevisiae deletion strains, locus YNL207W, strain RIO2, hits give low values",0.845 (active)
same,normalized growth,"S. cerevisiae deletion strains, locus YNL222W, strain SSU72, hits give low values",0.931
same,normalized growth,"S. cerevisiae deletion strains, locus YNL307C, strain MCK1 (second series), hits give low values",0.797
same,normalized growth,"S. cerevisiae deletion strains, locus YOL136C, strain PFK27, hits give low values",0.948
same,normalized growth,"S. cerevisiae deletion strains, locus YOR061W, strain CKA2, hits give low values",0.864
same,normalized growth,"S. cerevisiae deletion strains, locus YOR119C, strain RIO1, hits give low values",0.625 (active)
same,normalized growth,"S. cerevisiae deletion strains, locus YOR231W, strain MKK1, hits give low values",0.949
same,normalized growth,"S. cerevisiae deletion strains, locus YOR329C, strain SCD5, hits give low values",0.927
same,normalized growth,"S. cerevisiae deletion strains, locus YPL031C, strain PHO85, hits give low values",0.824
same,normalized growth,"S. cerevisiae deletion strains, locus YPL153C, strain RAD53, hits give low values",0.868
same,normalized growth,"S. cerevisiae deletion strains, locus YPL204W, strain HRR25, hits give low values",0.877
same,normalized growth,"S. cerevisiae deletion strains, locus YPL209C, strain IPL1, hits give low values",0.912
same,normalized growth,"S. cerevisiae deletion strains, locus YPL256C, strain CLN2, hits give low values",1.03
same,normalized growth,"S. cerevisiae deletion strains, locus YPR025C, strain CCL1, hits give low values",0.914
same,normalized growth,"S. cerevisiae deletion strains, locus YPR106W, strain ISR1, hits give low values",0.927
same,normalized growth,"S. cerevisiae deletion strains, locus YPR111W, strain DBF20, hits give low values",0.919
same,normalized growth,"S. cerevisiae deletion strains, strain NNK1, hits give low values",0.932
